This is an account of results in ChEMBL document CHEMBL2218924, “A broad activity screen in support of a chemogenomic map for kinase signalling research and drug discovery” (Biochem J, 2013).

Assay [1] has as its target T1, Ephrin type-A receptor 3 (Homo sapiens) (UniProt P29320).
T1 sequence (whole entry): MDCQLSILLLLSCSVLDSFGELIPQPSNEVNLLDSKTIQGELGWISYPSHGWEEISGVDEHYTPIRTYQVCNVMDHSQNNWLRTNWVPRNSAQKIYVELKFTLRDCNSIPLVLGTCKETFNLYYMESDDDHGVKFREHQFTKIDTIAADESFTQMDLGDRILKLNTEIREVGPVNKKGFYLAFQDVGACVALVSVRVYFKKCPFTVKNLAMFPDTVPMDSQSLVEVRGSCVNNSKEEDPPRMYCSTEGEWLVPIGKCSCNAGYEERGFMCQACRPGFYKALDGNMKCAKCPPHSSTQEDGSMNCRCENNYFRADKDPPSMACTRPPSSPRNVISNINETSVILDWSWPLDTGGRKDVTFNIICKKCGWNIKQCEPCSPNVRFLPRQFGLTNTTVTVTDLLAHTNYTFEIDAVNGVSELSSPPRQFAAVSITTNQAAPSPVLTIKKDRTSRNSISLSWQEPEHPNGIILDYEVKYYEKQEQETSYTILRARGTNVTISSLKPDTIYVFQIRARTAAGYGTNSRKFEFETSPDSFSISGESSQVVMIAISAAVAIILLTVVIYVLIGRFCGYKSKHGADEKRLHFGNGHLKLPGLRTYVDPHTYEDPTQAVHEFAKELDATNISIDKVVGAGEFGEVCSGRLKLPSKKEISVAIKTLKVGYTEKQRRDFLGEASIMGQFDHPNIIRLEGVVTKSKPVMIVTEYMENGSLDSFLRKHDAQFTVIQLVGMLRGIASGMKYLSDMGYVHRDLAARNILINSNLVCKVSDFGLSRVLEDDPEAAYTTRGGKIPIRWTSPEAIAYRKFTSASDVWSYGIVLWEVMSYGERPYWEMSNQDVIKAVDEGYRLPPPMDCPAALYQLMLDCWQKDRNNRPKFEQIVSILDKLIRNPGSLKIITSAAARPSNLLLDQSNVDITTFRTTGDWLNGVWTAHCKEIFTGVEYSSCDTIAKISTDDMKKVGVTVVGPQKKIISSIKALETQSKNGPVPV
The note with it: at 10 µM.

For assay [2], the target named is Ephrin type-A receptor 4 (Homo sapiens) (UniProt P54764). The note with it: at 1 µM.
Sequence of Ephrin type-A receptor 4 (Homo sapiens) (P54764 whole entry): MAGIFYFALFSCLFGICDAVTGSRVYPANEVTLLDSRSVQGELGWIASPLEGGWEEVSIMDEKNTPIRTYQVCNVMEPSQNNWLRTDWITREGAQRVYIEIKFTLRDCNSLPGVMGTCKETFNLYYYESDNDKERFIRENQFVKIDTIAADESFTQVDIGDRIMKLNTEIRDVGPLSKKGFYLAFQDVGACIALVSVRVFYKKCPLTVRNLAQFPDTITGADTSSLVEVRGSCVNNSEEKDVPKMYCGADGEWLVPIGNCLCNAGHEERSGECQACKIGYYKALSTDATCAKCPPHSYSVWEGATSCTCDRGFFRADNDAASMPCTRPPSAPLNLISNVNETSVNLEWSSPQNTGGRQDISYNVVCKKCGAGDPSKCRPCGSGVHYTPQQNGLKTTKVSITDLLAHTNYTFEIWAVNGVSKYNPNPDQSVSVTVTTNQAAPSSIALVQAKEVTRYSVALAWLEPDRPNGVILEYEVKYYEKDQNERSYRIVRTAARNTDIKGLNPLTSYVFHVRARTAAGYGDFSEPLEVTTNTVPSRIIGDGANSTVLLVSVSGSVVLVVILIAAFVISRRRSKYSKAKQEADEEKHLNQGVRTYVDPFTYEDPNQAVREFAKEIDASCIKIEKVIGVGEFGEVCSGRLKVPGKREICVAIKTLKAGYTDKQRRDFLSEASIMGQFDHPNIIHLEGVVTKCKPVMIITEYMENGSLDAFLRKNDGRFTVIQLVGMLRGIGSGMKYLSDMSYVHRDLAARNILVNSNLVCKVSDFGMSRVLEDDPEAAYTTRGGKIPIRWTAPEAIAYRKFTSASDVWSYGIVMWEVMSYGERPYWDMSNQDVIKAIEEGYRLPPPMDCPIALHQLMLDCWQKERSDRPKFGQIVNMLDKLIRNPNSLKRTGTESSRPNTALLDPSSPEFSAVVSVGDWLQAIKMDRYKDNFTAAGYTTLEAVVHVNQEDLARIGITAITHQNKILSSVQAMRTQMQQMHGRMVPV
Assay [3] has the same target. The note with it: at 10 µM.
In assay [4] the target is Ephrin type-A receptor 5 (Homo sapiens) (UniProt P54756). The note with it: at 1 µM.
Sequence of Ephrin type-A receptor 5 (Homo sapiens) (P54756 whole entry): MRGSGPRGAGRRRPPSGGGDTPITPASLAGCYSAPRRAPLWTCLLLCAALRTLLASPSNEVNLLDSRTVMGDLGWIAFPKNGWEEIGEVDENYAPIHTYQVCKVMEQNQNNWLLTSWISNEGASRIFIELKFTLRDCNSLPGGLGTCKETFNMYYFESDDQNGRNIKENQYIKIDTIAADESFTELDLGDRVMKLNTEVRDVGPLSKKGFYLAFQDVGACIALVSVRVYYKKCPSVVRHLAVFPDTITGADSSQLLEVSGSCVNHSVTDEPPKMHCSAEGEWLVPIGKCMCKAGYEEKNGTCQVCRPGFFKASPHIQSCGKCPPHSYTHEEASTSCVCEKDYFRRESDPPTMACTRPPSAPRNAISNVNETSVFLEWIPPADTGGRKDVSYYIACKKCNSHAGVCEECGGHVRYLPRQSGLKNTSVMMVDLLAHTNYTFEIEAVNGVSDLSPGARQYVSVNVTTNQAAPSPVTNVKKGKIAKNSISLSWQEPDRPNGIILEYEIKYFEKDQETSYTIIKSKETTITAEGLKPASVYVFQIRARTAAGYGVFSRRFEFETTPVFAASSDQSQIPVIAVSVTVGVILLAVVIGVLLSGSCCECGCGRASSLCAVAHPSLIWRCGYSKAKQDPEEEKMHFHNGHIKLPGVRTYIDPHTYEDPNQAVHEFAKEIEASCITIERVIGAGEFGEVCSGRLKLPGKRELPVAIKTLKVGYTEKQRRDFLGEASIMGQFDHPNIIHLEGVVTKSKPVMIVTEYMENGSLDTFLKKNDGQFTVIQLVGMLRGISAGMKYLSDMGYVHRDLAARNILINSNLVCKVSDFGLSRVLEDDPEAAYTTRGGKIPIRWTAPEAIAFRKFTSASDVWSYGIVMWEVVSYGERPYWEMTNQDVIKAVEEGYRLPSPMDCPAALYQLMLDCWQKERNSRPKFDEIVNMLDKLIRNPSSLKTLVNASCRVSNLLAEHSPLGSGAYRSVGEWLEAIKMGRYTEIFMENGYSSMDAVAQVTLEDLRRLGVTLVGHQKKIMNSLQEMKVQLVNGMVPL
Assay [5] shares this target. The note with it: at 10 µM.
The target of assay [6] is Ephrin type-A receptor 7 (Homo sapiens) (UniProt Q15375). The note with it: at 1 µM.
Sequence of Ephrin type-A receptor 7 (Homo sapiens) (Q15375 28-998 limits assumed): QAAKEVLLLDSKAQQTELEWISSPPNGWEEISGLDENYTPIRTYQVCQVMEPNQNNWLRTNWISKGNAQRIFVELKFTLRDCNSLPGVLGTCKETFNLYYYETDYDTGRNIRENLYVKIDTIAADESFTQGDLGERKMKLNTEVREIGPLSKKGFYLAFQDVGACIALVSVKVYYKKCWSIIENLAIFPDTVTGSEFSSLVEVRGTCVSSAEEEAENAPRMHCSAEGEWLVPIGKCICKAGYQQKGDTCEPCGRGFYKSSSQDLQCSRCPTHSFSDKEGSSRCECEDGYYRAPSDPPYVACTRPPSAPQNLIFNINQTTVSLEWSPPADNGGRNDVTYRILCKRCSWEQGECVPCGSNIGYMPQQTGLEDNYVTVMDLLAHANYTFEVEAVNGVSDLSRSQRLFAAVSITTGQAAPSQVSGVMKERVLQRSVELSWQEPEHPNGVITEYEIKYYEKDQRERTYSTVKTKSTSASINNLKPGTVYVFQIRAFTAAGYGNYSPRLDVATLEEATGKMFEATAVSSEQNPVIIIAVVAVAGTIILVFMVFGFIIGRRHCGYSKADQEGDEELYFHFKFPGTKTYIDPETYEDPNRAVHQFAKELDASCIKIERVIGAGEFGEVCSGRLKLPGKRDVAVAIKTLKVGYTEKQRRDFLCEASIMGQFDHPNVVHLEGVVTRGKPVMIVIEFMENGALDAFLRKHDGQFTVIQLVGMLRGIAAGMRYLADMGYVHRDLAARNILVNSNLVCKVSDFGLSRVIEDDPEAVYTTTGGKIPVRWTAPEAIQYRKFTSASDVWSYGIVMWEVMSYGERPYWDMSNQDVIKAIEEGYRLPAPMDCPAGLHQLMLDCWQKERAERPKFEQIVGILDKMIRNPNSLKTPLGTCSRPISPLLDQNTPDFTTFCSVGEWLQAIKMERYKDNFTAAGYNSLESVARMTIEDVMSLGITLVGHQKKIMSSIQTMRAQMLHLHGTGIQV
Assay [7] shares this target. The note with it: at 10 µM.
Assay [8] has as its target T2, Ephrin type-A receptor 8 (Homo sapiens) (UniProt P29322).
T2 sequence (whole entry): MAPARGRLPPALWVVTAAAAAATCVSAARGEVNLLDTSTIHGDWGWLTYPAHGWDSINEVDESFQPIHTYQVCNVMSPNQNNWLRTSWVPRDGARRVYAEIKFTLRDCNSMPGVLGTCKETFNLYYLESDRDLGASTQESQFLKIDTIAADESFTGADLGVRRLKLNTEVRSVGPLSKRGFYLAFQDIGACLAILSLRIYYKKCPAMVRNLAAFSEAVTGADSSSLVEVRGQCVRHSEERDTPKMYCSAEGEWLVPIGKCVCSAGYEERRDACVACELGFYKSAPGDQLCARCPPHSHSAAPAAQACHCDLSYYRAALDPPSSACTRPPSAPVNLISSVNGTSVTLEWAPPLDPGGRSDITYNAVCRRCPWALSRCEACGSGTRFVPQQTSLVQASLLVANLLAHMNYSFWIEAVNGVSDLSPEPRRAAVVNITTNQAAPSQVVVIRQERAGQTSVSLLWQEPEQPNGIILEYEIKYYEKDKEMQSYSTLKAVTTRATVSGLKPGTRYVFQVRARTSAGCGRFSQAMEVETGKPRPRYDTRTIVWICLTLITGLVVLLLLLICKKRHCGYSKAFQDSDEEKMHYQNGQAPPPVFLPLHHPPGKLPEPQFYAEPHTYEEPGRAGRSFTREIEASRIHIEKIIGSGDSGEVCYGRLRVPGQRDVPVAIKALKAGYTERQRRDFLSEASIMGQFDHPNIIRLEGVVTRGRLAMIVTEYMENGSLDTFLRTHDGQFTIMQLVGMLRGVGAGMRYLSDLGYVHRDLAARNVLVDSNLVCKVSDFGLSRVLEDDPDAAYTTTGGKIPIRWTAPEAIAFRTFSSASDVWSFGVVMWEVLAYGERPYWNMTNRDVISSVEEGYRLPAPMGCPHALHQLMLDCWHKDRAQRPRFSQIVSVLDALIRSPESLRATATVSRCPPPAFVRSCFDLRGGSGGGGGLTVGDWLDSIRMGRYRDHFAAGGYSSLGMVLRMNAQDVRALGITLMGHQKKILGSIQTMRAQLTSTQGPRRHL
The note with it: at 1 µM.

For assay [9], the target named is T2, Ephrin type-A receptor 8 (Homo sapiens). The note with it: at 10 µM.
Assay [10] has as its target T3, Ephrin type-B receptor 1 (Homo sapiens) (UniProt P54762).
T3 sequence (whole entry): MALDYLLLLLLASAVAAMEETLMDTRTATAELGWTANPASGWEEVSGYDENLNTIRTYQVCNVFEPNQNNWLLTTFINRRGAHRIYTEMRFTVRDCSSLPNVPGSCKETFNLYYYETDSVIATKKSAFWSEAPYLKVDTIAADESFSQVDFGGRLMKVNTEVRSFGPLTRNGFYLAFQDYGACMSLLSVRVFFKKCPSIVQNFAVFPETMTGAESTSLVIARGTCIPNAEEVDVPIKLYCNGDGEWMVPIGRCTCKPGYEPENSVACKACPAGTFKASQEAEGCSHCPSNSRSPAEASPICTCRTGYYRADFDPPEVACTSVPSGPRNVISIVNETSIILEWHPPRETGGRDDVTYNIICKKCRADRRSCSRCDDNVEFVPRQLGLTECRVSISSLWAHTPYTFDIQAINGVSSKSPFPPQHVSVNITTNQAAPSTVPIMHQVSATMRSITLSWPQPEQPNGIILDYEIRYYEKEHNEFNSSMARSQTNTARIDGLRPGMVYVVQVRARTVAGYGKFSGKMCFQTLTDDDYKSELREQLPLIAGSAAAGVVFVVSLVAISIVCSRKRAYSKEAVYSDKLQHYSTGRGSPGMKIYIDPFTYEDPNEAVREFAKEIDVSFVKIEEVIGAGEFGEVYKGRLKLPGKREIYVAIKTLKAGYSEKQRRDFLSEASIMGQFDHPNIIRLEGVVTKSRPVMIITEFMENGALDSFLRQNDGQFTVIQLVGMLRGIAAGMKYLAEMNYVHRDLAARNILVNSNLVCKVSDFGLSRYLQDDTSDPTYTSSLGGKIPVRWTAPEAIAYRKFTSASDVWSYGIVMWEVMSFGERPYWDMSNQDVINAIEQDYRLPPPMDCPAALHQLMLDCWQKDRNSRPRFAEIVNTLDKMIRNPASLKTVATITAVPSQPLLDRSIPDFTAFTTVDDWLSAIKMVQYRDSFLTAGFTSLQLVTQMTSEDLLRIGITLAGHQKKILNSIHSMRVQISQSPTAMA
The note with it: at 1 µM.

In the case of `COc1ccc(C(=O)Nc2sc3c(c2C(N)=O)CCCC3)cc1OC`, the residual activity worked out at 89% in assay [1]; 112% in assay [2]; 95% in assay [3]; 94% in assay [4]; 108% in assay [5]; 92% in assay [6]. In addition, the residual activity in assay [7] worked out at 87%; in assay [8], 107%; in assay [9], 85%; in assay [10] it was 83%.
